Our source for the AC50 and outcome values is PubChem BioAssay (EPA / NIEHS).

Each structure is given as a SMILES string. A structure can be active in one record and inactive in another. Calls of active or inactive are those of the source. Rule for the calls: active = hit-call score of the fitted dose curve at least 0.9, where 1 is the maximum; inactive = score below 0.9.

E-selectin (Homo sapiens), sequence (P16581 whole entry, looked up): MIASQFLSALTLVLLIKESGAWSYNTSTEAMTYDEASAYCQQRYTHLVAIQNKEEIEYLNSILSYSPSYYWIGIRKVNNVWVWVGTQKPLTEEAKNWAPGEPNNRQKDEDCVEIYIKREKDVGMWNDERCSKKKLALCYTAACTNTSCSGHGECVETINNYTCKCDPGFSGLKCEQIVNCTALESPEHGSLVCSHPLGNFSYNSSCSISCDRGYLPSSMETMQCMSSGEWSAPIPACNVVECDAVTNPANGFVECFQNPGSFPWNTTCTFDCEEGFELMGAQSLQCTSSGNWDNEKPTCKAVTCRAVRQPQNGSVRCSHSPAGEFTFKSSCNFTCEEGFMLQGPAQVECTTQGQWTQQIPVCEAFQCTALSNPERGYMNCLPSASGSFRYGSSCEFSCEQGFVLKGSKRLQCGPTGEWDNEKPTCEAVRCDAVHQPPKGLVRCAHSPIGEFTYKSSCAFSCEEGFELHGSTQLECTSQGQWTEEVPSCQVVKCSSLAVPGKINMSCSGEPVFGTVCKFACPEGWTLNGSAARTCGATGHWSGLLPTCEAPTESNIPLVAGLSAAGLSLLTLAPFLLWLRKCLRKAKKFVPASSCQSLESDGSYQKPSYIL

Read-out in one experiment: urokinase plasminogen activator (uPA), PLAU (gene 5328)
Put plainly: BSK_KF3CT_uPA: BioMAP Diversity Plus: KF3CT Assay for urokinase plasminogen activator (uPA) Biomarker Activity (AID 2283075). Particulars: primary human keratinocytes with fibroblasts; actives raise or lower the signal. The method, boiled down: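 Values derive from bidirectional fitting against DMSO controls. Keratinocyte/foreskin fibroblast co-cultures received chemical; 24 h later uPA was detected by ELISA, with SRB total-protein staining in parallel wells for overt cytotoxicity.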
On to `CCCCCCCCCCCCc1cccc(S(=O)(=O)O)c1`, for which the AC50 is 29.6 µM (active).

As for `CC(C)N(C(=O)CCl)c1ccccc1`, the AC50 is 33.3 µM (active).

`CN(C)C(=S)S`: the outcome was inactive.

On to `Oc1c(Br)cc(Br)cc1Br`, for which the outcome was inactive.

Consider `C[C@]12CC[C@@H](O)C[C@@H]1CC[C@@H]1[C@@H]2CC[C@]2(C)C(=O)CC[C@@H]12`, for which the outcome was inactive.

Consider `O=C(O)COc1cc(Cl)c(Cl)cc1Cl`, for which the result was inactive.

As to `Cc1ccc(OP(=O)(Oc2ccc(C)cc2C)Oc2ccc(C)cc2C)c(C)c1`, the AC50 is 20 µM (active).

Regarding `C=CC(Cl)CCl` (stereo not given), the AC50 is 0.0169 µM (active).

Consider `[Cl][Sn]([c]1ccccc1)([c]1ccccc1)[c]1ccccc1`, for which the AC50 is 0.168 µM (active).

In the case of `COc1ccccc1N`, the result was inactive.

Regarding `Cc1cccc(OP(=O)(Oc2cccc(C)c2)Oc2cccc(C)c2)c1`, the result was inactive.

Take `N#Cc1cccnc1`: the result was inactive.

Take `OC(Cc1ccccc1Cl)(Cn1[nH]cnc1=S)C1(Cl)CC1` (stereo not given): the outcome was inactive.

Turning to `CC1(C)[C@H](C(=O)O[C@H](C#N)c2cccc(Oc3ccccc3)c2)[C@@H]1/C=C(\Cl)C(F)(F)F`, the half-maximal activity concentration (AC50) was 0.12 µM (active) and the outcome was inactive.

With `CCCCCCCCCCCCN(C)C`, the result was inactive.

For the molecule `OCCCCO`, the result was inactive.

Consider `Nc1ccc(N)cc1`, for which the result was inactive.

`COCC(=O)N(c1c(C)cccc1C)[C@H](C)C(=O)OC`: the result was inactive.

Turning to `CCOP(=S)(OCC)OP(=S)(OCC)OCC`, the outcome was inactive.

In the case of `Clc1cccc(Cl)c1`, the result was inactive.

As for `OC(Cc1ccccc1Cl)(Cn1cncn1)C1(Cl)CC1` (stereo not given), the result was inactive.

Regarding `Clc1cccc(Cl)c1Cl`, the outcome was inactive.

Take `NC(=O)CCl`: the result was inactive.

Take `O=C(N[C@H]1CN2CCC1CC2)c1ccc2c(c1)OCCO2`: the outcome was inactive.

As to `c1ccc(-c2cccc(-c3ccccc3)c2)cc1`, the outcome was inactive.

In the case of `Cc1c([N+](=O)[O-])c(C)c([N+](=O)[O-])c(C(C)(C)C)c1[N+](=O)[O-]`, the result was inactive.

As to `CCCCN(CCCC)C(=S)[S-].CCCCN(CCCC)C(=S)[S-].[Ni+2]`, the result was inactive.

Turning to `O=C(CCl)NCO`, the outcome was inactive.

`Cc1cc(Cl)ccc1N`: the outcome was inactive.

Regarding `Oc1cc(Cl)c(Cl)cc1Cl`, the outcome was inactive.

On to `CCOC(=O)CCN(SN(C)C(=O)Oc1cccc2c1OC(C)(C)C2)C(C)C`, for which the outcome was inactive.

With `CCCCOC(=O)COC(=O)c1ccccc1C(=O)OCCCC`, the outcome was inactive.

For the molecule `N#CCCC(Br)(C#N)CBr` (stereo not given), the concentration at half-maximal activity (AC50) is 23.9 µM (active).

Read-out in the next experiment: CD40, CD40 (gene 958)
Put plainly: BSK_LPS_CD40: BioMAP Diversity Plus: LPS Assay for CD40 Biomarker Activity (AID 2283076). Particulars: primary human HUVEC with PBMC; actives raise or lower the signal. The method, boiled down:
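In the LPS system of human endothelial cells with peripheral blood mononuclear cells, CD40 levels were read by ELISA 24 h post-treatment. Signal changes in either direction were fitted against the DMSO baseline, with parallel SRB protein staining.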
Turning to `CCCCCCCCCCCCc1cccc(S(=O)(=O)O)c1`, the result was inactive.

`CC(C)N(C(=O)CCl)c1ccccc1`: the concentration at half-maximal activity (AC50) is 13.9 µM (active).

Take `CN(C)C(=S)S`: the result was inactive.

`Oc1c(Br)cc(Br)cc1Br`: the AC50 is 13.9 µM (active).

`C[C@]12CC[C@@H](O)C[C@@H]1CC[C@@H]1[C@@H]2CC[C@]2(C)C(=O)CC[C@@H]12`: the outcome was inactive.

As for `O=C(O)COc1cc(Cl)c(Cl)cc1Cl`, the result was inactive.

Take `Cc1ccc(OP(=O)(Oc2ccc(C)cc2C)Oc2ccc(C)cc2C)c(C)c1`: the AC50 was 6.48 µM (active).

As for `C=CC(Cl)CCl` (stereo not given), the result was inactive.

Take `[Cl][Sn]([c]1ccccc1)([c]1ccccc1)[c]1ccccc1`: the concentration at half-maximal activity (AC50) was 0.117 µM (active).

`COc1ccccc1N`: the result was inactive.

Regarding `Cc1cccc(OP(=O)(Oc2cccc(C)c2)Oc2cccc(C)c2)c1`, the outcome was inactive.

Consider `N#Cc1cccnc1`, for which the outcome was inactive.

Consider `OC(Cc1ccccc1Cl)(Cn1[nH]cnc1=S)C1(Cl)CC1` (stereo not given), for which the AC50 is 20 µM (active).

On to `CC1(C)[C@H](C(=O)O[C@H](C#N)c2cccc(Oc3ccccc3)c2)[C@@H]1/C=C(\Cl)C(F)(F)F`, for which the outcome was inactive.

With `CCCCCCCCCCCCN(C)C`, the outcome was inactive.

As to `OCCCCO`, the result was inactive.

Regarding `Nc1ccc(N)cc1`, the result was inactive.

Turning to `COCC(=O)N(c1c(C)cccc1C)[C@H](C)C(=O)OC`, the outcome was inactive.

With `CCOP(=S)(OCC)OP(=S)(OCC)OCC`, the outcome was inactive.

Consider `Clc1cccc(Cl)c1`, for which the result was inactive.

In the case of `OC(Cc1ccccc1Cl)(Cn1cncn1)C1(Cl)CC1` (stereo not given), the result was inactive.

`Clc1cccc(Cl)c1Cl`: the outcome was inactive.

Consider `NC(=O)CCl`, for which the outcome was inactive.

Take `O=C(N[C@H]1CN2CCC1CC2)c1ccc2c(c1)OCCO2`: the outcome was inactive.

In the case of `c1ccc(-c2cccc(-c3ccccc3)c2)cc1`, the AC50 was 25.4 µM (active).

Regarding `Cc1c([N+](=O)[O-])c(C)c([N+](=O)[O-])c(C(C)(C)C)c1[N+](=O)[O-]`, the outcome was inactive.

`CCCCN(CCCC)C(=S)[S-].CCCCN(CCCC)C(=S)[S-].[Ni+2]`: the result was inactive.

For `O=C(CCl)NCO`, the outcome was inactive.

In the case of `Cc1cc(Cl)ccc1N`, the result was inactive.

With `Oc1cc(Cl)c(Cl)cc1Cl`, the half-maximal activity concentration (AC50) was 14.1 µM (active).

For the molecule `CCOC(=O)CCN(SN(C)C(=O)Oc1cccc2c1OC(C)(C)C2)C(C)C`, the result was inactive.

`CCCCOC(=O)COC(=O)c1ccccc1C(=O)OCCCC`: the result was inactive.

As to `N#CCCC(Br)(C#N)CBr` (stereo not given), the AC50 is 8.78 µM (active).

Read-out in a further experiment: E-selectin (Homo sapiens) (UniProt P16581)
Put plainly: BSK_LPS_Eselectin: BioMAP Diversity Plus: LPS Assay for Eselectin Biomarker Activity (AID 2283077). Particulars: primary human HUVEC with PBMC; actives raise or lower the signal. In a few lines:
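E-selectin ELISA on LPS-stimulated endothelial cell/PBMC co-cultures, read 24 h post-treatment; gains and losses fitted against DMSO. Parallel SRB staining (0.1% SRB after 10% TCA fixation, 560 nm) flags overt cytotoxicity.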
With `CCCCCCCCCCCCc1cccc(S(=O)(=O)O)c1`, the result was inactive.

With `CC(C)N(C(=O)CCl)c1ccccc1`, the AC50 is 25.4 µM (active).

As for `CN(C)C(=S)S`, the result was inactive.

In the case of `Oc1c(Br)cc(Br)cc1Br`, the result was inactive.

`C[C@]12CC[C@@H](O)C[C@@H]1CC[C@@H]1[C@@H]2CC[C@]2(C)C(=O)CC[C@@H]12`: the outcome was inactive.

`O=C(O)COc1cc(Cl)c(Cl)cc1Cl`: the result was inactive.

For `Cc1ccc(OP(=O)(Oc2ccc(C)cc2C)Oc2ccc(C)cc2C)c(C)c1`, the result was inactive.

`C=CC(Cl)CCl` (stereo not given): the outcome was inactive.

Regarding `[Cl][Sn]([c]1ccccc1)([c]1ccccc1)[c]1ccccc1`, the AC50 was 0.305 µM (active).

As for `COc1ccccc1N`, the result was inactive.

Regarding `Cc1cccc(OP(=O)(Oc2cccc(C)c2)Oc2cccc(C)c2)c1`, the result was inactive.

For `N#Cc1cccnc1`, the result was inactive.

Turning to `OC(Cc1ccccc1Cl)(Cn1[nH]cnc1=S)C1(Cl)CC1` (stereo not given), the outcome was inactive.

With `CC1(C)[C@H](C(=O)O[C@H](C#N)c2cccc(Oc3ccccc3)c2)[C@@H]1/C=C(\Cl)C(F)(F)F`, the result was inactive.

Turning to `CCCCCCCCCCCCN(C)C`, the result was inactive.

Consider `OCCCCO`, for which the result was inactive.

In the case of `Nc1ccc(N)cc1`, the result was inactive.

For `COCC(=O)N(c1c(C)cccc1C)[C@H](C)C(=O)OC`, the result was inactive.

For `CCOP(=S)(OCC)OP(=S)(OCC)OCC`, the result was inactive.

With `Clc1cccc(Cl)c1`, the result was inactive.

In the case of `OC(Cc1ccccc1Cl)(Cn1cncn1)C1(Cl)CC1` (stereo not given), the result was inactive.

Regarding `Clc1cccc(Cl)c1Cl`, the outcome was inactive.

Regarding `NC(=O)CCl`, the result was inactive.

Consider `O=C(N[C@H]1CN2CCC1CC2)c1ccc2c(c1)OCCO2`, for which the result was inactive.

Turning to `c1ccc(-c2cccc(-c3ccccc3)c2)cc1`, the concentration at half-maximal activity (AC50) is 29.7 µM (active).

Consider `Cc1c([N+](=O)[O-])c(C)c([N+](=O)[O-])c(C(C)(C)C)c1[N+](=O)[O-]`, for which the outcome was inactive.

Regarding `CCCCN(CCCC)C(=S)[S-].CCCCN(CCCC)C(=S)[S-].[Ni+2]`, the result was inactive.

As for `O=C(CCl)NCO`, the outcome was inactive.

Turning to `Cc1cc(Cl)ccc1N`, the result was inactive.

As for `Oc1cc(Cl)c(Cl)cc1Cl`, the AC50 is 34.1 µM (active).

As for `CCOC(=O)CCN(SN(C)C(=O)Oc1cccc2c1OC(C)(C)C2)C(C)C`, the result was inactive.

Take `CCCCOC(=O)COC(=O)c1ccccc1C(=O)OCCCC`: the result was inactive.

Consider `N#CCCC(Br)(C#N)CBr` (stereo not given), for which the AC50 is 20 µM (active).
